Screening data (PubChem)
L3MBTL1 inh – L3MBTL1 (human) inhibition; Q9Y468; AlphaScreen L3MBTL1–H3K9me1 peptide binding; Potency, µM (doses to about 57.1 µM), inactives show at the top dose activity, negative = inhibition, hits mostly inhibitors; 230,000 compounds, 0.66% hits; AID 485360; further: on the % scale 0 is the no-effect control and ±100 the full control effect; nearly all actives have a fitted effect of over 60% in size
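L3MBTL1 50 nM + b-AHA-H3(1-15)K9me1 75 nM, 30 min RT; compound added, 30 min RT; streptavidin donor/Ni-chelate acceptor beads 10 ug/mL each final, 30 min RT dark; AlphaScreen read.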
HP1b binding inh – inhibitors of HP1-beta chromodomain binding to methylated histone tails; 390,000 compounds, 0.56% hits; AlphaScreen HP1-beta / biotin-H3K9me3 peptide binding; P83916; Potency, µM (highest dose often 114 µM), without a hit: at the highest dose activity change, negative = inhibition, usual class: inhibitors; further: nearly all actives have a fitted effect of over 70% in size
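AlphaScreen: HP1-beta (50 nM) preformed 30 min with biotin-H3(1-18)K9me3 peptide (50 nM) in PBS pH 7.4, 0.01% Tween-20. Compound added for 30 min at RT, then streptavidin donor/nickel chelate acceptor beads (10 ug/mL) for 30 min.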
GLS inh – glutaminase GLS (human) inhibition; O94925; GLS enzymatic activity, qHTS titration; Potency, µM (titrated, usually from 45.5 µM), inactives show at the top dose activity change, negative = inhibition, usual class: inhibitors; 410,000 compounds, 0.21% hits; AID 624170; further: on the % scale 0 is the no-effect control and ±100 the full control effect
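Glutamate formation by hKGA was monitored fluorometrically using coupled glutamate oxidase, HRP and Amplex Red. Substrate was added as 1 mM L-glutamine solution; incubation was 30 min at RT after an initial read.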
G9a block – G9a (human) methyltransferase inhibition; Q96KQ7; G9a H3K9 monomethylation, AlphaScreen, 2 h; Potency, µM (titrated, usually from 102 µM), inactives show top-dose activity, negative = inhibition, usual class: inhibitors; 350,000 compounds, 8.8% hits; AID 504332; further: on the % scale 0 is the no-effect control and ±100 the full control effect; nearly all actives have a fitted effect of over 75% in size
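Step 1: enzyme (final 20 nM) with compound, 15 min RT. Step 2: substrate peptide 500 nM and SAM 20 uM, 2 h RT. Step 3: anti-H3K9me1 antibody and AlphaScreen beads, 10 min, then plate read.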
JMJD2A Tudor – inhibitors of human JMJD2A Tudor domain | AlphaScreen JMJD2A-Tudor / H3K4me3 peptide binding | Potency, µM (doses to about 114 µM), for inactives: at the top dose activity change, negative = inhibition, actives largely listed as inhibitors | 390,000 compounds, 4.4% hits; further: on the % scale 0 is the no-effect control and ±100 the full control effect; nearly all actives have a fitted effect of over 50% in size
Target sequence (O75164 whole entry, looked up, the tested form may be a part): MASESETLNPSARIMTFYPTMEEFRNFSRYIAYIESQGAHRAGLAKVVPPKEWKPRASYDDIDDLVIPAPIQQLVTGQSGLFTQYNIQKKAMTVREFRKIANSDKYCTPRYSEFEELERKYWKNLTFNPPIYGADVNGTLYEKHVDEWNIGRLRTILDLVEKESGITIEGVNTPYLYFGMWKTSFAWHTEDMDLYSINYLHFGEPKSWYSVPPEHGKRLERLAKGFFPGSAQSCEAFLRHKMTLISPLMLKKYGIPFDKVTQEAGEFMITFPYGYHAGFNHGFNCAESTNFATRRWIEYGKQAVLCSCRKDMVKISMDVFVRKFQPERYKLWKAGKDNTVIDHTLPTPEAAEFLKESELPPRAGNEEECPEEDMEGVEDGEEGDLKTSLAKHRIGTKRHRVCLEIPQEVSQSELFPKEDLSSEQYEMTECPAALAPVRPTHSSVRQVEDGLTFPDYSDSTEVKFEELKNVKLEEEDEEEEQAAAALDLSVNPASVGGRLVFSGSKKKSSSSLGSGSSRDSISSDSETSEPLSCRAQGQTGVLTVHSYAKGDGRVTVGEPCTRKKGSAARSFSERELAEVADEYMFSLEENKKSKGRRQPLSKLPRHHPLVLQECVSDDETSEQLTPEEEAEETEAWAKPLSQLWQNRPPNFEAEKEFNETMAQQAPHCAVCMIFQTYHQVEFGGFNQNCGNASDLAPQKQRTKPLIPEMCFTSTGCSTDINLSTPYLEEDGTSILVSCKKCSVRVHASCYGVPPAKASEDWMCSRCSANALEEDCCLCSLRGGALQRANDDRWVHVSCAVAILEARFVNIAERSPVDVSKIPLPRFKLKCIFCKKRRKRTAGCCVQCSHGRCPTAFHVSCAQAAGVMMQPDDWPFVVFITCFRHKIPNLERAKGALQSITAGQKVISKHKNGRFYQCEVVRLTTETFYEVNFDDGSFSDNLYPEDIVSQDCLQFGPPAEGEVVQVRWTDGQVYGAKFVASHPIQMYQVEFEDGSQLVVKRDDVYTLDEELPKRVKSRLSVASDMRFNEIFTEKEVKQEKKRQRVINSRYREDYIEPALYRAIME
BAZ2B block – BAZ2B (human) inhibition | 360,000 compounds, 4.4% hits | Q9UIF8 | AlphaScreen BAZ2B-H3K14Ac peptide displacement | Potency, µM (highest dose often 114 µM), inactives show at the highest dose activity change, negative = inhibition, usual class: inhibitors; further: on the % scale 0 is the no-effect control and ±100 the full control effect; nearly all actives have a fitted effect of over 60% in size
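AlphaScreen luminescence quantifies BAZ2B engagement of H3K14Ac peptide; the protein and biotinylated peptide are both at 50 nM final, buffer PBS pH 7.4 with 0.01% Tween-20, all steps at room temperature.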
An asterisk follows results filed as active; ? = inconclusive; . = not tested or not shown; ! = a repeat was not active; [ ] = dose if it differs, or a comment. Only some compounds are listed: those with a hit (about 10% of all), similar ones and a draw of the others. The call rests on the fitted dose curve; in most records, active means well fitted curve in the direction sought with a large enough effect; inconclusive means small, poorly fitted or top-dose-only effect, or another doubt; inactive means no such curve, though single readings can be large; an effect the other way counts as inactive or inconclusive. Potency means the concentration at half of the fitted maximal effect.

SMILES | L3MBTL1 inh | HP1b binding inh | GLS inh | G9a block | JMJD2A Tudor | BAZ2B block
COc1cccc(OCCCN2CCCCC2)c1 | -6.4% | 13.8% | -2.1% | -5.7% | -11.7% | 5.5%
Cc1nnc(OC(C)C)c2nn(-c3ccccc3F)c(C)c12 | . | 8.2% | 2.1% | -16.4% | -3.4% | -1.4%
Nc1ccccc1Sc1c[nH]c2ccccc12 | . | -15.8% | -13.8% | 44.7µM* | ? | ?
CC(C)Oc1ccc(CNC(=O)c2ccc3nc(Cc4ccccc4)oc3c2)cc1 | . | 22.0%[57 µM] | -10.1% | -3.0%[59 µM] | -7.7% | 0.2%
CCCCC(c1nnnn1CCOC)N1CCN(C(=O)c2ccco2)CC1 (stereo not given) | . | 30.3% | -6.7% | ? | 12.3%[11.4 µM] | 50.1µM*
Cc1ccc2nc(CSc3nnc(-c4ccco4)o3)cc(=O)n2c1 | -19.3% | 26.0% | -2.8% | ? | -30.8% | 56.2µM*
COc1cc2c(cc1NC(=O)COC(=O)CNS(=O)(=O)c1ccc(C)cc1)oc1ccccc12 | 2.1% | 35.3% | -17.7% | 39.8µM* | -7.6% | 7.7%
Clc1cccc(-n2ncc3c(NC4CCCCC4)ncnc32)c1 | . | 98.0% | 2.1% | 18.2%[59 µM] | 12.8% | 29.7%
COc1ccc(CN2C(=O)c3cccnc3C2Nc2cc(Cl)ccc2OC)cc1 (stereo not given) | ? | -23.1% | 21.9% | ? | 20µM* | 25.1µM*
O=c1ccc(NS(=O)(=O)c2ccccc2Cl)cn1Cc1ccc(Cl)c(Cl)c1 | -8.0% | 17.2% | 59.2% | 28.2µM* | -24.7% | 56.2µM*
CC(=O)N1CCc2cc(C(=O)CN3CCCN(Cc4ccc(F)cc4)C3)ccc21 | . | . | . | 44.7µM* | . | 1.0%
O=S(=O)(c1ccc(Br)s1)N1CCN(c2ccccc2)CC1 | 11.8% | 35.7% | 8.7% | -28.3% | 0.7% | 4.1%
CC(=O)Oc1ccc(N2C(=O)C3C(C2=O)C(C(=O)c2ccc(Cl)cc2)N2CCCC32)cc1 (stereo not given) | 4.8% | ? | 0.8% | -111.8%[12.7 µM] | 44.7µM* | -32.0%
N#Cc1cc2c(=O)n3ccccc3nc2n(-c2nnc(SCc3ccccc3Cl)s2)c1=O | . | 53.0% | 0.3% | 0.4%[59 µM] | 11.7% | 7.1%
CCN(CC)CCN(C(=O)c1ccc(S(=O)(=O)N2CCCCC2)cc1)c1nc2cc3c(cc2s1)OCO3 | -13.4% | -8.4% | 0.0% | 50.1µM* | ? | ?
Oc1ccc(-c2nc3ccccn3c2Nc2ccc3c(c2)OCCO3)cc1 | . | -37.2% | 10.7% | 12.6µM* | 50.1µM* | 39.8µM*
CCN1CCN(CC(O)COc2ccc(C(C)=O)cc2)CC1 (stereo not given) | 1.0% | 51.5% | -3.0% | 50.1µM* | -30.3% | 1.5%
Cc1ccc(S(=O)(=O)Nc2ccc3c(c2)CCCN3C(=O)c2cccs2)cc1 | . | -3.6% | 7.7% | 3.2%[59 µM] | -27.8% | -23.4%
c1ccc(-c2nc3cnccn3c2Nc2ccc3c(c2)OCCO3)cc1 | -11.8% | ? | ? | ? | 44.7µM* | ?
CNc1nnc(SCC(=O)c2c(N)n(C3CC3)c(=O)[nH]c2=O)s1 | 10.2% | 9.1% | -2.4% | 44.7µM* | -9.9% | 10.6%
Cc1ccc(N(CC(=O)NCc2ccc(F)cc2)C(=O)CCC(=O)Nc2ccccn2)cc1C | . | 9.8% | 10.5% | 14.8%[59 µM] | 79.4µM* | 3.1%
CCc1cccc(NC(=O)C(Cc2ccccc2)NS(=O)(=O)c2ccc3c(c2)c(=O)n(C)c(=O)n3C)c1 (stereo not given) | . | 3.1% | -3.1% | -12.9%[59 µM] | -7.7% | ?
COc1cc(-c2nc3cnccn3c2Nc2ccc3c(c2)OCCO3)ccc1O | -13.0% | 0.2% | 15.2% | ? | -35.3% | 1.9%
CS(=O)(=O)Nc1ccc(C2=NN(C(=O)c3ccco3)C(c3ccccc3F)C2)cc1 (stereo not given) | . | 22.9% | 15.6% | 50.1µM* | -22.1% | .
Cc1ccc(C(=O)c2cn(CC(=O)Nc3ccc4c(c3)OCCO4)c3nc(C)ccc3c2=O)cc1 | . | 8.1% | -9.5% | -34.4%[59 µM] | -25.2% | 6.7%[57.1 µM]
CCCCC(=O)NC(=S)NNS(=O)(=O)c1ccccc1 | 17.7% | -18.7% | 2.8% | ? | ? | -0.7%
